Compound activity: PubChem BioAssay, The Scripps Research Institute Molecular Screening Center
PME-1 inh: PME-1 inhibitors via competitive probe labeling, primary screen, biochemical, fluorescence polarization, FP-Rh probe, HTS. Protein phosphatase methylesterase 1 (Homo sapiens), Q9Y570. recombinant PME-1. inhibition, % at 5.9 µM. 320,000 compounds, 0.53% hits. AID 2130, 2009;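 active = inhibition above the campaign mean of all compounds plus 3 SD, cut at about 26% in these data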;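 note: competitive labeling of PME-1 active site by serine hydrolase directed probe; 0% = PME-1 with DMSO and 100% = wells lacking PME-1 enzyme; inhibitors block probe labeling so polarization falls and inhibition rises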
PREPL inhibitor: PREPL enzyme inhibitors, primary screen, biochemical, fluorescence polarization. recombinant PREPL, fluorescence polarization activity-based probe. inhibition, % at 5.96 µM. 320,000 compounds, 0.68% hits. Prolyl endopeptidase-like (Homo sapiens), Q4J6C6; in the data active = inhibition above about 43%;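 note: 0% = enzyme with DMSO and 100% = wells lacking enzyme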
Target sequence (Q4J6C6 whole entry, looked up): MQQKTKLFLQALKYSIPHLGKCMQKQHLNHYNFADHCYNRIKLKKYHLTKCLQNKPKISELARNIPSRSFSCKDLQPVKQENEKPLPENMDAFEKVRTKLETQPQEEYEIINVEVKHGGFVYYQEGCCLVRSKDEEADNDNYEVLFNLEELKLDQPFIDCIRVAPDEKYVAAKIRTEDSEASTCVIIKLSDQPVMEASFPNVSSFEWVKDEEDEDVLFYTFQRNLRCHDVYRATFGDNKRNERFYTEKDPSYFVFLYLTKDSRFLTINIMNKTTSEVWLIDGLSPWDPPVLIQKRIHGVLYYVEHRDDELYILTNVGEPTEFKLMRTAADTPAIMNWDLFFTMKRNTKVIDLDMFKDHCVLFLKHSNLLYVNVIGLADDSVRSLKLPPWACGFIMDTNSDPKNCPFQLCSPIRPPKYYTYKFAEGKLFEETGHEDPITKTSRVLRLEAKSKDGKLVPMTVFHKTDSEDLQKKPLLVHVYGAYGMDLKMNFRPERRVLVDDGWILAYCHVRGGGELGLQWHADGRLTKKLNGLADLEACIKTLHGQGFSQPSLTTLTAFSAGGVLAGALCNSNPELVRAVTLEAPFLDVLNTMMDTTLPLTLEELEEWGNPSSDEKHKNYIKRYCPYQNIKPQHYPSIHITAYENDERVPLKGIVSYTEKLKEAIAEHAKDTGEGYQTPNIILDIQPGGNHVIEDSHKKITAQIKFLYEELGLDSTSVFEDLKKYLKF
Fam108B counter: mouse Fam108B serine hydrolase inhibitors, primary screen, counter-screen for RBBP9 inhibitor project, biochemical, fluorescence polarization. 300,000 compounds, 0.33% hits. AID 1947, 2009. recombinant Fam108B, FP-Rh probe fluorescence polarization. inhibition, % at 9.51 µM;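 active = inhibition above the screen mean inhibition plus 3 SD, computed separately per campaign, cut at about 18% in these data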;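 note: inhibitors lower polarization as less probe binds the enzyme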
GSTO1 inh: inhibitors of recombinant GSTO1, primary screen, counter-screen for RBBP9 inhibitor project, biochemical, fluorescence polarization; activity-based probe fluorescence polarization; 300,000 compounds, 1.1% hits; inhibition, % at 5.96 µM;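 active = inhibition above the campaign mean inhibition plus 3 SD, cut at about 35% in these data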;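 note: 0% = GSTO1-1 with DMSO and 100% = wells lacking GSTO1-1 enzyme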
LYPLA2 inh: LYPLA2 inhibitors, primary screen, counter-screen for PME1 inhibitor project, biochemical, fluorescence polarization, FP-Rh probe ABPP. Acyl-protein thioesterase 2 (Homo sapiens), O95372. 320,000 compounds, 0.38% hits. recombinant LYPLA2. inhibition, % at 5.9 µM;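 active = inhibition above the screen-wide mean plus 3 SD, limit set per campaign, cut at about 26% in these data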;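 note: 0% = LYPLA2 with DMSO and 100% = wells lacking LYPLA2 enzyme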
LYPLA1 inh: LYPLA1 inhibitors, primary screen, counter-screen for PME1 inhibitor project, biochemical, fluorescence polarization, FP-Rh probe ABPP. recombinant LYPLA1. inhibition, % at 5.9 µM. 320,000 compounds, 0.16% hits. AID 2174, 2009;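 active = inhibition above the mean of all tested compounds plus 3 SD, set per campaign, cut at about 14% in these data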;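 note: inhibitors block serine hydrolase probe labeling of LYPLA1 so polarization falls; 0% = enzyme with DMSO and 100% = wells lacking LYPLA1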
LYPLA2 conf: LYPLA2 inhibitors, retest, confirmation, counter-screen for PME1 inhibitor project, biochemical, fluorescence polarization, FP-Rh probe ABPP; shares compounds with LYPLA2 inh; recombinant LYPLA2; inhibition, % at 5.9 µM; 1,100 compounds, 72% hits; AID 2232, 2010;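 active = mean inhibition across replicates above the hit cutoff set in the primary screen, cut at about 26% in these data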;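 note: blocked labeling of the enzyme by serine hydrolase FP-Rh probe lowers polarization; 0% = enzyme with DMSO and 100% = wells lacking LYPLA2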
LYPLA2 gel ABPP: LYPLA2 inhibitors in proteome, late-stage follow-up, gel-based competitive ABPP, fluorescence, assay provider; AID 652029, 2013; shares compounds with LYPLA2 inh; rhLYPLA2 in mouse brain proteome, gel ABPP FP-Rh; inhibition, % at 20 µM; 150 compounds, 30% hits;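 active = inhibition of LYPLA2 enzyme probe labeling above about 50%, limit read from the data; inactive = inhibition below that limit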;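 note: loss of FP-Rh probe labeling of the LYPLA2 gel band measured as band density; 0% = DMSO only control band and 100% = blank gel background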
* = called active by the depositor; nt = not tested or not shown. In the library only some 2% were active in any assay of this set; here they are far more common.

SMILES | PME-1 inh | PREPL inhibitor | Fam108B counter | GSTO1 inh | LYPLA2 inh | LYPLA1 inh | LYPLA2 conf | others
O=C(N/N=C/c1c[nH]c2ccc(Br)cc12)c1ccn(Cc2ccc(Cl)cc2)n1 | -6 | 12 | 2 | 4 | -17 | -13 | nt
COc1ccc(N2CCN(C(=O)Cc3ccc(-n4c(=O)[nH]c5ccccc5c4=O)cc3)CC2)cc1 | 0 | 17 | 6 | 1 | 57* | 10 | 51* | LYPLA2 gel ABPP=28
Cc1ncoc1C(=O)N1CCCC(N2CCN(c3cccc(C(F)(F)F)c3)CC2)C1 (centres undefined) | 2 | 8 | -2 | 2 | 63* | 4 | 69* | LYPLA2 gel ABPP=46
Cc1c(Br)c([N+](=O)[O-])nn1CC(=O)N1CCN(C23CC4CC(CC(C4)C2)C3)CC1 | 2 | 20 | 0 | 4 | 27* | 6 | -1
CC(c1ccccc1)C1C(C#N)=C(N)OC2=C1C(=O)CC(C)(C)C2 (centres undefined) | 3 | 5 | -2 | -7 | 3 | -1 | nt
C#CCn1c(=NC(=O)CN2C(=O)CCC2=O)sc2cc(S(N)(=O)=O)ccc21 | 1 | 0 | -1 | 0 | 32* | -3 | 47*
Cc1ccc(C(CNC(=O)C(=O)Nc2ccc3c(c2)OCCO3)N2CCN(C)CC2)cc1 (centres undefined) | -3 | 0 | -1 | 6 | 44* | -4 | 0
COc1cc(C2Nc3ccc4ncccc4c3C3=C2C(=O)CCC3)cc(OC)c1OC (centres undefined) | -4 | -2 | 5 | 12 | -7 | -2 | nt
COc1ccc(C)cc1NC(=O)C1CCN(C(=O)c2ccc(C(C)(C)C)cc2)CC1 | 2 | 2 | -2 | -1 | 41* | 10 | 44*
COc1cccc(-c2nc(NCc3ccccc3)c3ccccc3n2)c1O | -2 | 5 | 2 | 16 | 2 | -5 | nt
O=C(c1cc(COc2ccc(F)cc2F)on1)N1C[C@H]2CC[C@H]1C2 | 1 | 15 | 1 | 2 | 27* | 2 | 1
CC(=O)c1ccc(N2CCN(C(=O)CCCn3c(=O)[nH]c4ccccc4c3=O)CC2)cc1 | -4 | -19 | -3 | -12 | 53* | 6 | 49*
O=C(c1cc(COc2ccc(F)cc2Cl)on1)N1CCC(OCc2cccnc2)CC1 | -5 | 9 | 3 | 5 | 32* | 1 | 33*
O=C1COc2ccc(C(=O)COC(=O)c3ccc(Cl)cc3[N+](=O)[O-])cc2N1 | 3 | 18 | 4 | 9 | 27* | 3 | 33*
CC(=C/c1ccc(C(C)C)cc1)/C=N/NC(=O)Cn1nnnc1N | -6 | 7 | -1 | 19 | 40* | 1 | 40*
CCOC(=O)C(NC(C)=O)(NC(C)C)C(F)(F)F (centres undefined) | 1 | 6 | 1 | 0 | -3 | -3 | nt
COC(=O)Cc1ccc(NC(=O)c2ccc3c(c2)C(=O)N(Cc2cccnc2)C3=O)cc1 | 3 | 1 | 2 | 3 | 28* | 4 | 26*
Cc1cnc(C(=O)OCC(=O)Nc2c(Cl)cc(Cl)cc2Cl)cn1 | 7 | 12 | nt | nt | 1 | 1 | nt
CC(=O)c1ccc(N2CCN(C(=O)c3ccc(-c4ccccc4)cc3)CC2)cc1 | -3 | 12 | -1 | 2 | 20 | 1 | nt
COc1ccc(S(=O)(=O)N2CCOCC2)cc1NC(=O)c1cc(=O)[nH]c2ccccc12 | -5 | 8 | nt | nt | -1 | -3 | nt
